From the supplement of paper PMC12669032
Values without a mark were called inactive.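 The calls were made as follows: active = AUC reduced over 20% with Padj below 0.05 in at least 2 of 3 replicates; inactive = otherwise.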

Columns and labels:
Experiment in all cases: growth AUC relative to DMSO control (median of replicates) (fraction); higher = more growth (less inhibition), active = hit call of the paper
Conditions in all cases: 20 µM; 24 h
[1] = test system: Akkermansia muciniphila
Procedure, shortened: (§1)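 OD600 was recorded every hour for 24 h in anaerobic monocultures of gut bacteria kept at 37 °C in mGAM, seeded at OD600 0.05 and given 20 µM compound in 1% DMSO. The area under each growth curve was scaled to the plate median of solvent-only wells, or to row and column medians for the industrial chemical plate. Before this step, the minimum OD was set to 0. Reported values are medians of three biological replicates run on separate days.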

[2] = test system: Bacteroides caccae
Procedure, shortened: as §1

[3] = test system: Bacteroides clarus
Procedure, shortened: as §1

[4] = test system: Bacteroides dorei
Procedure, shortened: as §1

[5] = test system: Bacteroides stercoris
Procedure, shortened: as §1

[6] = test system: Bacteroides thetaiotaomicron
Procedure, shortened: as §1

[7] = test system: Bacteroides uniformis
Procedure, shortened: as §1

[8] = test system: Bifidobacterium longum subsp. longum
Procedure, shortened: as §1

[9] = test system: Clostridium difficile
Procedure, shortened: as §1

[10] = test system: Collinsella aerofaciens
Procedure, shortened: as §1

[11] = test system: Coprococcus comes
Procedure, shortened: as §1

[12] = test system: Escherichia coli ED1a
Procedure, shortened: as §1

[13] = test system: Escherichia coli IAI1
Procedure, shortened: as §1

[14] = test system: Eubacterium rectale
Procedure, shortened: as §1

[15] = test system: Fusobacterium nucleatum subsp. animalis
Procedure, shortened: as §1

[16] = test system: Lactobacillus gasseri
Procedure, shortened: as §1

[17] = test system: Lactobacillus paracasei
Procedure, shortened: as §1

[18] = test system: Odoribacter splanchnicus
Procedure, shortened: as §1

[19] = test system: Parabacteroides distasonis
Procedure, shortened: as §1

[20] = test system: Parabacteroides merdae
Procedure, shortened: as §1

| Compound | growth AUC [1] | growth AUC [2] | growth AUC [3] | growth AUC [4] | growth AUC [5] | growth AUC [6] | growth AUC [7] | growth AUC [8] | growth AUC [9] | growth AUC [10] | growth AUC [11] | growth AUC [12] | growth AUC [13] | growth AUC [14] | growth AUC [15] | growth AUC [16] | growth AUC [17] | growth AUC [18] | growth AUC [19] | growth AUC [20] |
| --- | --- | --- | --- | --- | --- | --- | --- | --- | --- | --- | --- | --- | --- | --- | --- | --- | --- | --- | --- | --- |
| O=[N+](Nc1ccccc1)c1ccccc1 | 0.945 | 0.972 | 0.966 | 0.997 | 1.08 | 0.991 | 0.988 | 0.934 | 1 | 0.965 | 0.959 | 0.993 | 0.955 | 0.921 | 0.978 | 0.973 | 1.04 | 0.973 | 0.976 | 0.986 |
| O=C(Nc1ccc(O)cc1-c1ccc(Cl)cc1)c1cccnc1Cl | 0.889 | 1.02 | 0.976 | 1.03 | 0.964 | 1.01 | 1 | 1.01 | 1.03 | 1.02 | 0.924 | 0.986 | 0.976 | 0.962 | 0.916 | 1.02 | 1 | 0.872 | 1.01 | 0.994 |
| COc1nc(N)nc(C(F)(F)F)n1 | 0.945 | 0.985 | 0.992 | 1.01 | 0.988 | 0.985 | 1.01 | 1.04 | 1.03 | 1.02 | 1.05 | 0.998 | 1 | 0.958 | 1.04 | 1.08 | 0.964 | 1.01 | 1.03 | 1.02 |
| COC(=O)C(C)Oc1ccc(Oc2ncc(C(F)(F)F)cc2Cl)cc1 (stereo not given) | 1.11 | 0.968 | 0.977 | 0.964 | 0.912 | 0.992 | 0.886 | 1.02 | 0.98 | 0.954 | 1.02 | 0.972 | 0.987 | 1.05 | 0.954 | 0.84 | 0.995 | 1.03 | 0.834 | 0.963 |
| CCS(=O)(=O)c1nnc(N(C)C(=O)NC)s1 | 0.883 | 1.02 | 0.977 | 1.01 | 1.03 | 1.01 | 0.995 | 0.995 | 0.974 | 1.06 | 0.938 | 0.984 | 0.99 | 0.976 | 1.01 | 1.04 | 0.851 | 0.992 | 1.06 | 1.01 |
| CSc1nnc(C(C)(C)C)c(=O)n1/N=C/C(C)C | 0.944 | 0.905 | 1.04 | 1.02 | 1.35 | 1.02 | 0.988 | 1.08 | 1.01 | 1.02 | 1.02 | 1.04 | 0.979 | 1.1 | 1.08 | 1.08 | 1.03 | 0.96 | 1.03 | 1.02 |
| COc1nc(C)nc(NC(=O)NS(=O)(=O)c2ccccc2OCCCl)n1 | 1.06 | 1.09 | 1.01 | 1.02 | 1.02 | 0.985 | 1.01 | 1 | 0.998 | 0.993 | 1.02 | 0.948 | 1 | 0.987 | 0.953 | 0.933 | 0.982 | 1 | 0.98 | 0.97 |
| CCc1ccc(C(c2ccc(CC)cc2)C(Cl)Cl)cc1 | 0.859 | 0.912 | 0.952 | 1.02 | 0.931 | 0.977 | 1.02 | 0.972 | 1.03 | 0.901 | 1.04 | 1.02 | 1.01 | 0.935 | 0.939 | 0.938 | 0.996 | 1 | 0.976 | 0.882 |
| CC(C)(C)[C@@H](O)[C@@H](Cc1ccc(Cl)cc1)n1cncn1 (mixture of isomers) | 1.1 | 0.942 | 0.98 | 0.909 | 0.933 | 0.993 | 0.966 | 1.09 | 0.938 | 0.967 | 0.994 | 1 | 0.986 | 1.02 | 0.975 | 0.913 | 0.954 | 1.13 | 0.983 | 0.911 |
| COC(=O)C(C)Oc1ccc(Oc2ccc(C(F)(F)F)cn2)cc1 (stereo not given) | 1.14 | 0.979 | 0.992 | 0.948 | 1.23 | 0.965 | 0.968 | 1.02 | 1.01 | 0.979 | 0.977 | 1.02 | 1.02 | 1.06 | 1.12 | 0.958 | 0.98 | 1.02 | 0.821 | 0.963 |
| COC(=O)c1c(Cl)c(Cl)c(C(=O)OC)c(Cl)c1Cl | 0.846 | 1.04 | 0.985 | 1.02 | 0.88 | 1.02 | 0.994 | 0.953 | 1.07 | 0.986 | 1.05 | 0.979 | 0.995 | 1.16 | 0.963 | 0.974 | 0.982 | 1.1 | 0.979 | 1.01 |
| COC(=O)Nc1ccc(Cl)c(Cl)c1 | 0.817 | 0.99 | 0.96 | 0.969 | 0.95 | 0.966 | 0.966 | 0.84 | 0.978 | 1.02 | 0.987 | 0.999 | 0.939 | 0.973 | 0.926 | 1.15 | 1.08 | 0.974 | 0.986 | 0.956 |
| CCCN(CCOc1c(Cl)cc(Cl)cc1Cl)C(N)=O | 0.911 | 0.899 | 0.959 | 0.935 | 0.98 | 0.961 | 0.894 | 0.971 | 0.987 | 0.993 | 1 | 1.01 | 0.985 | 1 | 0.935 | 0.946 | 0.851 | 0.978 | 0.949 | 0.977 |
| COc1cc(OC)nc(NC(=O)NS(=O)(=O)c2c(Cl)nc3ccccn23)n1 | 1.06 | 1.02 | 1 | 1.02 | 1.1 | 1 | 1.02 | 1.02 | 1 | 1.03 | 0.981 | 1.01 | 1.01 | 1.01 | 1.13 | 1.06 | 1.11 | 0.984 | 1.02 | 1.04 |
| Oc1c(Cl)cc(Cl)c(Cl)c1Cc1c(O)c(Cl)cc(Cl)c1Cl | 0.193 (active) | 0.0131 (active) | 0.0212 (active) | 0.0142 (active) | 0.00917 (active) | 0.00403 (active) | 0.0126 (active) | 0.0988 (active) | 0.0083 (active) | 0.0126 (active) | 0.19 (active) | 0.867 | 0.856 | 0.0106 (active) | 0.078 (active) | 0.037 (active) | 0.0796 (active) | 0.018 (active) | 0.026 (active) | 0.0156 (active) |
| COC(=O)c1c(Cl)nn(C)c1S(=O)(=O)NC(=O)Nc1nc(OC)cc(OC)n1 | 0.984 | 1.04 | 1.07 | 1.02 | 1 | 0.991 | 1 | 1.06 | 1 | 1.02 | 1 | 1.01 | 1.01 | 1 | 1.09 | 0.882 | 1.03 | 0.999 | 1.01 | 0.99 |
